Where only a bound is given, the exact number is not on record here.

Details in all cases: treatment time: 24 h
The subject of assay [1] is HepG2-ACTB-RAB5A. Kind of assay: lowest phenotypically active concentration; higher = less potent. A digest of the protocol: (§1)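 Four wells per concentration (0.3, 1, 3 or 9 µM) were treated for 24 h in each of fifteen gene-edited reporter lines from A549, HepG2 and WPMY1 cells, then imaged live. After normalising live-cell features to solvent control wells, deviation was defined as ≥3 of 4 wells lying past the 95th percentile of control Euclidean distances. Reproducibility was defined as a median replicate Pearson correlation above the 95th percentile of non-replicates. Both had to hold for phenotypic activity.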

Assay [2] concerns HepG2-CANX-COX4. The assay is described as above. A digest of the protocol: as §1
The subject of assay [3] is HepG2-GM130-SQSTM1. The description is as above. Put shortly:
as §1

For assay [4], the system named is WPMY1-GM130-SQSTM1. The description is as above. Put shortly: as §1
Assay [5] deals with WPMY1-TP53BP1-CLTA. The assay is described as above. A digest of the protocol: as §1
Assay [6] concerns A549-ACTB-RAB5A. Kind of assay: phenotypically active (imaging signature differs from DMSO and reproducible) at any of 0.3-9 uM (binary (1 = active, 0 = inactive)); higher = active. Put shortly: as §1
In assay [7] the test system is A549-CANX-COX4. The assay is described as above. A digest of the protocol:
as §1

Assay [8] concerns A549-GM130-SQSTM1. The assay is described as above. Put shortly: as §1
Assay [9] has as its system A549-TP53BP1-CLTA. The assay is described as above. A digest of the protocol:
as §1

Assay [10] has as its system A549-TUBA1B-RELA. The assay is described as above. A digest of the protocol:
as §1

Assay [11] relates to HepG2-ACTB-RAB5A. The assay is described as above. A digest of the protocol:
as §1

For assay [12], the system named is HepG2-CANX-COX4. The description is as above. Put shortly: as §1
Assay [13] relates to HepG2-GM130-SQSTM1. Described as above. Put shortly: as §1
Assay [14] has as its system HepG2-TP53BP1-CLTA. The assay is described as above. Put shortly:
as §1

Assay [15] deals with HepG2-TUBA1B-RELA. The assay is described as above. Put shortly:
as §1

Assay [16] deals with WPMY1-ACTB-RAB5A. The description is as above. Put shortly: as §1
The test system of assay [17] is WPMY1-CANX-COX4. The description is as above. Put shortly: as §1
The test system of assay [18] is WPMY1-GM130-SQSTM1. The assay is described as above. A digest of the protocol:
as §1

For assay [19], the system named is WPMY1-TP53BP1-CLTA. The assay is described as above. Put shortly: as §1
Assay [20] relates to WPMY1-TUBA1B-RELA. Described as above. Put shortly:
as §1

`C[C@]12CC[C@H]3[C@@H](CC[C@]4(O)C[C@@H](O)CC[C@]34C=O)[C@@]1(O)CC[C@@H]2C1=CC(=O)OC1` [Strophanthidin]: the “lowest phenotypically active concentration” value in assay [1] is at most 0.3 µM; in assay [2] it was 1 µM; in [3] it was 1 µM; in assay [4], at most 0.3 µM; in [5], at most 0.3 µM. Besides, the phenotypically active in [6], in assay [7], in assay [8], in assay [9], in [10] and in [11] was 1 (active) each time. The phenotypically active in assay [12], in assay [13], in assay [14], in assay [15], in assay [16] and in assay [17] was 1 (active) in each case. Also, the phenotypically active in [18], in [19] and in assay [20] was 1 (active) throughout.
In the case of `CC[C@]12C=CCN3CC[C@]4(C(=C(C(=O)OC)C1)Nc1ccccc14)[C@@H]32` [Tabersonine dichlorhydrate], the “lowest phenotypically active concentration” value in [1], in assay [2], in assay [3], in assay [4] and in assay [5] was 9 µM in each case. The phenotypically active in assay [6] is 1 (active); in assay [7] it was 1 (active); in assay [8], 1 (active); in assay [9], 0 (inactive); in [10], 1 (active); in [11], 1 (active). Also, the phenotypically active in assay [12], in assay [13], in assay [14], in assay [15], in assay [16] and in [17] was 1 (active) each time. For the same compound, the phenotypically active in assay [18], in [19] and in [20] was 1 (active) in each case.
With `COc1ccc(C[C@H]2NC[C@H](O)[C@H]2OC(C)=O)cc1` [Anisomycin], the “lowest phenotypically active concentration” value in assay [1], in assay [2], in assay [3], in [4] and in [5] was at most 0.3 µM each time. Also, the phenotypically active in assay [6], in assay [7], in [8], in assay [9], in [10] and in assay [11] was 1 (active) in each case. Further, the phenotypically active in assay [12], in assay [13], in [14], in assay [15], in assay [16] and in assay [17] was 1 (active) in each case. Moreover, the phenotypically active in assay [18], in [19] and in assay [20] was 1 (active) throughout.
`CC[C@@H](C(=O)[C@@H](C)[C@@H](O)[C@H](C)[C@@H]1O[C@@H]([C@@H](CC)C(=O)O)CC[C@@H]1C)[C@H]1O[C@]2(C=C[C@@H](O)[C@]3(CC[C@@](C)([C@H]4CC[C@](O)(CC)[C@H](C)O4)O3)O2)[C@H](C)C[C@@H]1C` [Salinomycin Sodium]: the “lowest phenotypically active concentration” value is 1 µM in assay [1]; 1 µM in [2]; 1 µM in [3]; at most 0.3 µM in assay [4]; at most 0.3 µM in assay [5]. Moreover, the phenotypically active in assay [6], in [7], in [8], in assay [9], in assay [10] and in assay [11] was 1 (active) each time. Moreover, the phenotypically active in [12], in assay [13], in assay [14], in [15], in [16] and in assay [17] was 1 (active) in each case. For the same compound, the phenotypically active in assay [18], in [19] and in [20] was 1 (active) each time.

For the origin of these results see the supplement of paper PMC7411054.
